Our source for the Potency values is PubChem BioAssay (NCATS).

Experiment [1] is described as follows: qHTS of pediatric cancer cell lines to identify multiple opportunities for drug repurposing: Primary screen for A673 cells (AID 1347092). Further: nearly all actives have a fitted effect of over 45% in size. Further: potency means the concentration at half of the fitted maximal effect. The essentials: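 Titration-based qHTS on A673 cells: MIPE compounds spanned 11 points (0.78 nM to 46 µM final), NPC compounds 8 points (0.59 nM to 46 µM final). Viability after 48 h was measured by ATP luminescence.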
On the technique in general: Quantitative high-throughput screening tests each substance at several concentrations.

Experiment [2] can be described thus: qHTS of pediatric cancer cell lines to identify multiple opportunities for drug repurposing: Primary screen for SK-N-MC cells (AID 1347093). Further: potency means the concentration at half of the fitted maximal effect. A digest of the protocol:
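Metabolically active cells were quantified by ATP-dependent luminescence (CellTiter-Glo, 15 min at room temperature) following 48 h treatment. Cells had been plated at 500-1,000 per well and settled for 5 h beforehand.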

The nature of experiment [3]: qHTS of pediatric cancer cell lines to identify multiple opportunities for drug repurposing: Primary screen for NB-EBc1 cells (AID 1347095). The essentials: (§1)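 Primary screen of approved and investigational compounds on cells in growth media at 37 degrees C, 5% CO2. MIPE set at 11-point and NPC set at 8-point dilutions; viability scored by ATP-based luminescence at 48 hours.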

Experiment [4] is described as follows: qHTS of pediatric cancer cell lines to identify multiple opportunities for drug repurposing: Primary screen for U-2 OS cells (AID 1347096). Further: nearly all actives have a fitted effect of over 50% in size. A digest of the protocol: (§2)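 Cells (500-1,000/well) in growth media were settled 5 h at 37 degrees C, then given compounds for 48 h. Viability was read as CellTiter-Glo luminescence. Primary runs used MIPE at 11 points (0.78 nM-46 µM) and NPC at 8 points (0.59 nM-46 µM); follow-ups used 11 points.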

The nature of experiment [5]: qHTS of pediatric cancer cell lines to identify multiple opportunities for drug repurposing: Primary screen for Saos-2 cells (AID 1347097). Further: nearly all actives have a fitted effect of over 40% in size. A digest of the protocol:
as §1

Experiment [6] in a line: qHTS of pediatric cancer cell lines to identify multiple opportunities for drug repurposing: Primary screen for SK-N-SH cells (AID 1347098).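 Further: DMSO served as neutral control and bortezomib at 2.3 µM as positive control; nearly all actives have a fitted effect of over 65% in size.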 A digest of the protocol: (§3)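 Cells (500-1,000/well) rested 5 h, then received compounds for 48 h; metabolically active cells were measured by CellTiter-Glo luminescence. Final concentrations spanned up to 46 µM (MIPE, 11-point) or 0.59 nM-46 µM (NPC, 8-point) in primary screens, 11-point in follow-ups.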

Experiment [7] can be described thus: qHTS of pediatric cancer cell lines to identify multiple opportunities for drug repurposing: Primary screen for NB1643 cells (AID 1347099). Further: nearly all actives have a fitted effect of over 50% in size. The essentials:
as §1

A short description of experiment [8]: qHTS of pediatric cancer cell lines to identify multiple opportunities for drug repurposing: Primary screen for LAN-5 cells (AID 1347100). Further: potency means the concentration at half of the fitted maximal effect. A digest of the protocol: as §2
Experiment [9] can be described thus: qHTS of pediatric cancer cell lines to identify multiple opportunities for drug repurposing: Primary screen for BT-12 cells (AID 1347101). Further: nearly all actives have a fitted effect of over 25% in size. Further: potency means the concentration at half of the fitted maximal effect. The essentials: as §3
Experiment [10] in a line: qHTS of pediatric cancer cell lines to identify multiple opportunities for drug repurposing: Primary screen for BT-37 cells (AID 1347094). Further: potency means the concentration at half of the fitted maximal effect. A digest of the protocol: as §1

Records with an inconclusive call do not appear. Activity calls are given as the source filed them. The call rests on the fitted dose curve; in most records, active means well fitted curve in the direction sought with a large enough effect; inconclusive means small, poorly fitted or top-dose-only effect, or another doubt; inactive means no such curve, though single readings can be large; an effect the other way counts as inactive or inconclusive.

On to `Cn1cc[nH]c1=S`, for which the Potency entry in [1], in experiment [2], in experiment [3], in [4], in experiment [5] and in experiment [6] was “inactive” in each case. Besides, the Potency entry in experiment [7], in experiment [8] and in [9] was “inactive” each time.
With `CCN(CC)CCNC(=O)c1c(C)[nH]c(/C=C2\C(=O)Nc3ccc(F)cc32)c1C`, the Potency in experiment [1] is 10.6 µM (active); in experiment [2], 2.37 µM (active); in experiment [10], 17.4 µM (active); in [8], 11.9 µM (active); in [9], 21.9 µM (active). Besides, the Potency entry in [6] was “inactive”.
With `C[C@H](N)[C@H](O)c1cccc(O)c1`, the Potency entry in experiment [1], in experiment [2], in [10], in experiment [3], in experiment [5] and in experiment [6] was “inactive” each time. The Potency entry in experiment [7], in experiment [8] and in experiment [9] was “inactive” each time.
Turning to `NC(=O)N/N=C/c1ccc([N+](=O)[O-])o1`, in experiment [1], the Potency was 48.6 µM (active). The Potency entry in experiment [2], in experiment [3], in experiment [4], in experiment [5], in experiment [6] and in [7] was “inactive” throughout. Besides, the Potency result in [8] is “inactive”.
Consider `OCC(CO)N[C@H]1C[C@](O)(CO)[C@@H](O)[C@H](O)[C@H]1O`, for which the Potency result in experiment [1], in experiment [2], in experiment [10], in [3], in experiment [6] and in experiment [7] was “inactive” in each case. In addition, the Potency result in experiment [8] and in experiment [9] was “inactive” throughout.
As for `CC1(C)CO[C@@H](CC(=O)O)CN1`, the Potency result in [1], in experiment [2], in [10], in [3], in experiment [6] and in experiment [7] was “inactive” each time. Besides, the Potency entry in [8] and in experiment [9] was “inactive” in each case.
In the case of `COc1cc(C)c(Cc2cnc(N)nc2N)cc1OC`, the Potency entry in experiment [1], in [10], in experiment [3], in experiment [4], in [6] and in [8] was “inactive” in each case. Moreover, the Potency entry in experiment [9] is “inactive”. For the same compound, the Potency in [2] was 11.9 µM (active).
Regarding `CCOC(CN1CCN(CC(C)C(=O)c2ccccc2)CC1)c1ccccc1` (stereo not given), the Potency entry in [1], in [2], in experiment [3], in [4], in [5] and in experiment [6] was “inactive” each time. Also, the Potency result in [7], in experiment [8] and in experiment [9] was “inactive” each time.
On to `N[C@@H](CSCCCO)C(=O)O`, for which the Potency entry in experiment [1], in experiment [2], in experiment [10], in [3], in [6] and in [7] was “inactive” throughout. Also, the Potency result in experiment [8] and in experiment [9] was “inactive” throughout.
With `Nc1ccc(S(=O)(=O)Nc2nccs2)cc1`, the Potency result in experiment [1], in experiment [2], in experiment [10], in experiment [3], in experiment [5] and in experiment [6] was “inactive” in each case. Besides, the Potency entry in experiment [7], in [8] and in experiment [9] was “inactive” throughout.
With `CC1=C(CC(=O)O)c2cc(F)ccc2/C1=C\c1ccc(S(C)(=O)=O)cc1`, the Potency result in [1], in experiment [2], in experiment [10], in experiment [3], in [4] and in experiment [7] was “inactive” each time. In addition, the Potency result in experiment [8] and in [9] was “inactive” each time.
Turning to `CC1(C)OC(=O)NC1=O`, the Potency entry in experiment [1], in experiment [2], in experiment [3], in [4], in experiment [5] and in experiment [6] was “inactive” throughout. The Potency result in experiment [7], in experiment [8] and in experiment [9] was “inactive” each time.
Regarding `O=C(O)Cc1sc(-c2ccccc2)nc1-c1ccc(Cl)cc1`, the Potency entry in [1], in experiment [2], in [10], in experiment [3], in [5] and in experiment [6] was “inactive” in each case. Besides, the Potency entry in experiment [7], in experiment [8] and in experiment [9] was “inactive” throughout.
With `C=Cc1c(C)c2cc3[nH]c(cc4nc(cc5nc(cc1[nH]2)C(C)=C5CCC(=O)O)C(CCC(=O)O)=C4C)c(C)c3C=C`, the Potency entry in experiment [1], in [2], in experiment [10], in [3], in [5] and in experiment [6] was “inactive” throughout. Besides, the Potency result in experiment [7], in experiment [8] and in [9] was “inactive” throughout.
As for `CCCCN1CCCC[C@H]1C(=O)Nc1c(C)cccc1C`, the Potency entry in [1], in experiment [2], in experiment [10], in experiment [3], in experiment [5] and in experiment [6] was “inactive” each time. Besides, the Potency result in experiment [7], in experiment [8] and in experiment [9] was “inactive” each time.
For the compound `CCC(=O)c1ccc(O)cc1`, the Potency entry in experiment [1], in [2], in [10], in experiment [3], in experiment [5] and in experiment [6] was “inactive” each time. Besides, the Potency result in experiment [7], in [8] and in experiment [9] was “inactive” in each case.
